Assay outcomes: PubChem, National Center for Advancing Translational Sciences (NCATS)
Rows were chosen to be rich in hits. Some 11% of all compounds tested hit in one or more screens of this group.
PNC assembly inh: High Content Assay for Compounds that inhibit the Assembly of the Perinucleolar Compartment; PC3M PTB-GFP, PNC prevalence imaging, 16 h; hits give low values; activity change (PNC), negative = inhibition, % at 10 µM; 140,000 tested, 3.1% active; AID 2417, 2010;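 active means readout at or below -70, meaning at least 70% loss of cells showing the perinucleolar compartment, a nuclear body marking cancer cells; inconclusive means readout between -30 and a set limit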;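 further: plate controls were DMSO wells for no effect and camptothecin positive control wells for full effect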
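Read-out is percentage of cells bearing a perinucleolar compartment, from automated 20x imaging of fixed, Hoechst-stained PC3M PTB-GFP cells. Cells were seeded 4 h, then exposed 16 h to compound (23 nl of library stock) in duplicate plates.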
NPSR antag: qHTS Assay for Antagonists of the Neuropeptide S Receptor: cAMP Signal Transduction; Q6W5P4; CHO-NPSR cells, cAMP TR-FRET, antagonist mode; Potency, µM (top dose mostly 38.3 µM), for the others: top-dose activity change, negative = inhibition, actives largely listed as inhibitors; 220,000 tested, 1% active; AID 1461, 2008; active means well fitted curve in the direction sought with a large enough effect; inconclusive means small, poorly fitted or top-dose-only effect, or another doubt; inactive means no such curve, though single readings can be large; an effect the other way counts as inactive or inconclusive; further: potency means the concentration at half of the fitted maximal effect; nearly all actives have a fitted effect of over 50% in size
IMPase cell inh: qHTS Assay for Identifying the Cell-Membrane Permeable IMPase Inhibitors; Inositol monophosphatase 1 (Rattus norvegicus), P97697; inhibition (IP1 accumulation), % at 46.1 µM; AID 901, 2007; CHO-M1 cells, IP1 accumulation, HTRF TR-FRET ratio; 120,000 tested, under 10 active; active means well fitted curve in the direction sought with a large enough effect in the signal ratio, not every such curve was filed as active; inconclusive means small, poorly fitted or top-dose-only effect, or a change in a side signal; inactive means no such curve, though single readings can be large or run the other way; the % refers to the signal ratio;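 further: cells stimulated with carbachol in lithium chloride buffer; plate controls were DMSO basal wells for no effect and reference inhibitor wells for full effect; higher means more IMPase inhibition seen as more IP1 and lower FRET ratio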
Target sequence (P97697 whole entry, looked up): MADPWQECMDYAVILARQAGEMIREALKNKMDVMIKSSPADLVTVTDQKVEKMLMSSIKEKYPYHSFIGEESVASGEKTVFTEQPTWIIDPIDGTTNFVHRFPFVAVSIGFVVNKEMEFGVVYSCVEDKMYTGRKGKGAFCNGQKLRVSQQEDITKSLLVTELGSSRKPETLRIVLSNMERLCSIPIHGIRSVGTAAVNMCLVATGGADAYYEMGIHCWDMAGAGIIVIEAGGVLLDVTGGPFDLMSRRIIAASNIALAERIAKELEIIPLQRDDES
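CHO-M1, 2000 cells/well, cultured 16–30 h; cpd up to 46 uM; carbachol (50 uM solution, stimulation buffer w/ 50 mM LiCl, pH 7.4), 30 min 37C; IP-One TR-FRET, 10 min RT; Ex 320/Em 665, 620; Hill-fit AC50.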
ALDH1A1 inh: qHTS Assay for Inhibitors of Aldehyde Dehydrogenase 1 (ALDH1A1); Purified ALDH1A1, NADH fluorescence, propionaldehyde substrate; Potency, µM (top dose mostly 75.3 µM), for inactives: top-dose activity, negative = inhibition, actives largely listed as inhibitors; 220,000 tested, 7.3% active; AID 1030, 2008;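 further: potency means the concentration at half of the fitted maximal effect; plate controls were no enzyme wells and a reference inhibitor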
HPGD block: qHTS Assay for Inhibitors of HPGD (15-Hydroxyprostaglandin Dehydrogenase); 15-hydroxyprostaglandin dehydrogenase [NAD(+)] (Homo sapiens), P15428; purified HPGD, NADH fluorescence kinetic, PGE2 substrate; Potency, µM, for inactives: at the highest dose activity change, negative = inhibition, most hits filed as inhibitors; 150,000 tested, 4.3% active; further: potency means the concentration at half of the fitted maximal effect
Target sequence (P15428 whole entry, looked up): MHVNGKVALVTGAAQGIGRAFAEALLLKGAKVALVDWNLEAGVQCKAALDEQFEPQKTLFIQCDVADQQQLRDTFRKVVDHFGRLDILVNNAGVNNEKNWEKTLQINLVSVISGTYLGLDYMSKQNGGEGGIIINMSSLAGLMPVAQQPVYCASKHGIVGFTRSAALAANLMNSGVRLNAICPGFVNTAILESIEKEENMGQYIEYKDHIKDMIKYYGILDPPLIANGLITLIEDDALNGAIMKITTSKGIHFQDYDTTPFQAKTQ
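NADH formation kinetics: reaction with 30 uM PGE2 and 1 mM NAD+ (final), 20 nM enzyme, Tris-HCl pH 8 with Tween 20, after 15 min compound preincubation at room temperature. Fluorescence change, last versus first of five reads.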
IMPase Li inh: qHTS Assay for Identifying the Cell-Membrane Permeable IMPase Inhibitors: Potentiation with Lithium; Potency, µM (highest dose often 59.4 µM), for inactives: at the top dose activity, negative = IMPase inhibition, actives largely listed as inhibitors; AID 1457, 2008; CHO-M1 cells, IP1 TR-FRET (IP-One), carbachol + lithium; 210,000 tested, 0.35% active; active means well fitted curve in the direction sought with a large enough effect; inconclusive means small, poorly fitted or top-dose-only effect, or another doubt; inactive means no such curve, though single readings can be large; an effect the other way counts as inactive or inconclusive;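 further: IP1 builds up when IMPase is blocked and the TR-FRET signal falls; potency means the concentration at half of the fitted maximal effect; plate controls were basal vehicle for no effect and high inhibitor control for full effect; nearly all actives have a fitted effect of over 50% in size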
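Lithium-sensitised IP1 accumulation assay; M1-expressing CHO cells treated 30 min at 37C with compound. Competitive antibody detection by time-resolved FRET followed a 10 min room-temperature lysis step.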
The depositor's hits bear a star; ? = inconclusive; nt = no result given; [ ] = remark or other dose. Unless noted, the call rests on the fitted dose curve; in most records, active means well fitted inhibition curve with a large enough effect (not every such curve was filed as active); inconclusive means small, poorly fitted or top-dose-only effect, or another doubt; inactive means no such curve, though single readings can be large or run the other way. Unless noted, on the % scale 0 is the no-effect control and ±100 the full control effect.

SMILES	PNC assembly inh	NPSR antag	IMPase cell inh	ALDH1A1 inh	HPGD block	IMPase Li inh
O=C(NCCN1CCCCC1)c1ccc(I)cc1	nt	nt	9	2%	-3%	17%
O=C(Cn1nc(-c2ccc(Cl)cc2)ccc1=O)NCCCN1CCN(Cc2ccccc2)CC1	17	-9%[46.1 µM]	4	-1%	-6%	33%[38.3 µM]
CC(C)NCC(O)COc1ccccc1-n1cccc1 (stereo not given)	nt	nt	nt	3%	nt	-6%
CC1(C)CC(=O)C2=C(C1)N=C1SCCC(=O)N1C2c1cccc([N+](=O)[O-])c1 (stereo not given)	nt	5%	nt	10µM*	nt	17%
CCN(CC)S(=O)(=O)c1ccc(Cl)c(NC(=O)COC(=O)c2ccc(O)cc2)c1	nt	-38%	nt	16µM*	nt	25%
C/C=C/c1ccc(OCCOc2ccc(C=O)cc2)c(OC)c1	-4	1%	nt	?	25µM*	-8%
O=C1NCCCc2c1oc1ccc(O)cc21	-5	-16%[46.1 µM]	-4	8.9µM*	-19%	-3%[38.3 µM]
CC(C)c1nc2oc3c(NCCO)ncnc3c2c2c1COC(C)(C)C2	nt	-26%	nt	nt	nt	nt
CC(C)[C@H](NC(=O)Nc1cccc(Br)c1)C(=O)O	-91*	16%	nt	8%	3%	-2%
O=C1c2cccc([N+](=O)[O-])c2C(=O)N1CCO	nt	5%	nt	6%	nt	-9%
COCCCNCCCOc1ccc(C)cc1Br	?	21%	nt	-7%	-11%	3%
Cc1ccc([N+](=O)[O-])cc1NC(=S)NC(=O)c1ccco1	-1	30%	1	1%	-16%	1%
Cc1ccc(SCCNC(=O)c2cccc([N+](=O)[O-])c2C)cc1	17	-18%[46.1 µM]	6	?	25µM*	5%[38.3 µM]
CCOc1ccc(N2C(=O)CS/C2=C(\C(Cl)=C(Cl)Cl)[N+](=O)[O-])cc1	50	-16%[46.1 µM]	7	22µM*	-5%	6%[38.3 µM]
CCCSc1cc(NCCOC(C)=O)c([N+](=O)[O-])c2nonc12	11	9%	1	6%	-26%	6%
CCNC(=O)CCCOc1ccc(Cl)cc1Cl	-1	2%[46.1 µM]	2	1%	14µM*	-17%[38.3 µM]
Cc1ccccc1C1(CCN2CCCCC2)CCOC(C)(C)C1 (stereo not given)	-7	2%	nt	9%	-3%	15%
CCNc1nc2ccccc2[nH]1	-109*	0%[46.1 µM]	4	5%	-10%	17%[38.3 µM]
COc1ccc(NC(=O)c2cc3c(=O)n(C)c4ccccc4c3n2C)cc1OC	-5	-25%[46.1 µM]	8	-2%	0%	14%[38.3 µM]
C=CCN1C(=O)S/C(=C/c2ccsc2)C1=O	-10	16%[46.1 µM]	-3	13µM*	-24%	34%
Cc1occc1C(=O)NNC(=O)Nc1ccc([N+](=O)[O-])cc1	nt	27%	nt	14µM*	nt	-6%
COc1ccc(NCc2nnc(SCC(=O)Nc3ccccc3OC)o2)cc1	-105*	-6%[46.1 µM]	11	?	-5%	29%[38.3 µM]
Cc1ccccc1NC(=O)CSC(N)=O	13	-2%[46.1 µM]	1	0.79µM*	?	-2%
CCN(CC)C(=O)CN1C(=O)C2CC=C(Cl)CC2C1=O (stereo not given)	-2	-11%[46.1 µM]	5	7%	-12%	10%[38.3 µM]
CCOc1ccc(N(CC(=O)NCC2CCCO2)S(=O)(=O)c2ccc(SC)cc2)cc1 (stereo not given)	?	?	-6	4µM*	-6%	21%[38.3 µM]
SMILES	PNC assembly inh	NPSR antag	IMPase cell inh	ALDH1A1 inh	HPGD block	IMPase Li inh
Cc1ccc(SC2CC(=O)N(c3ccc4c(c3)OCCO4)C2=O)cc1 (stereo not given)	nt	-1%	nt	2.5µM*	nt	12%
Oc1ccc2ccccc2c1/C=N/Nc1ccccc1	62	1%	-1	18µM*	?	1%
O=c1oc(Nc2ccc(F)cc2)nc2ccccc12	34	-4%[46.1 µM]	-5	?	?	-4%[38.3 µM]
COc1ccc(/C=N\NS(=O)(=O)c2ccc(Cl)cc2)cc1COc1ccccc1[N+](=O)[O-]	6	?	?	?	-14%	-4%
COc1ccc2[nH]c(=O)c(CN(C(=O)C3CCCO3)c3cccc(C)c3)cc2c1 (stereo not given)	26	-6%[46.1 µM]	-2	?	?	21%[38.3 µM]
Cc1noc(C)c1CSc1nc2sc3c(c2c(=O)n1C)CCCC3	30	?	-4	-2%	-12%	14%[38.3 µM]
Nc1ccc(C(=O)Nc2ccc3nc(-c4cccnc4)[nH]c3c2)cc1	18	-15%[46.1 µM]	-4	4%	-2%	4%[38.3 µM]
C=CCn1c(Cc2c[nH]c3ccccc23)n[nH]c1=S	12	-14%[7.67 µM]	10	8.9µM*	-23%	3%[38.3 µM]
CCCSc1cc(=O)n(-c2ccccc2)nc1C(=O)OCC	-20	-4%[46.1 µM]	7	?	-12%	2%[38.3 µM]
CC1CCCN(C(=O)COc2ccc(Nc3ccccc3)cc2)C1 (stereo not given)	nt	-25%	nt	28µM*	nt	11%
Cn1c(=O)c2c(-c3ccccc3)n(Cc3ccccn3)cc2n(C)c1=O	39	2%[46.1 µM]	-6	?	-10%	25%[38.3 µM]
CC(/C=N/Nc1nc2ccccc2[nH]1)=C\c1ccccc1	11	-34%	4	5%	-19%	4%
COC(=O)C1=C(C)N(CCc2c[nH]c3ccccc23)C(=O)/C1=C\N(C)C	nt	-9%	nt	13µM*	nt	0%
c1csc(Cn2nnnc2CN2CCN(c3nc4ccccc4s3)CC2)c1	?	-13%[7.67 µM]	2	16µM*	-9%	-10%[38.3 µM]
CCCCCC[n+]1c(-c2ccc(Cl)cc2Cl)csc1Nc1ccccc1	-16	3%[46.1 µM]	4	6%	0%	15%
CC(=O)Nc1ccc2c(c1)nc1n2CCOC1	?	-8%[46.1 µM]	6	-2%	-11%	24%[38.3 µM]
CCOC(=O)C1=C(C)NC(=O)NC1c1ccc(OCC(N)=O)cc1 (stereo not given)	-100*	-6%[46.1 µM]	-7	8%	-12%	1%
Nc1nnnn1CC(=O)N/N=C/c1ccccn1	nt	-16%	nt	1%	nt	nt
COC(=O)/C=C\c1cc(O)ccc1O	nt	nt	8	?	2.2µM*	26%
CCOC(=O)c1ccccc1NS(=O)(=O)c1ccc(S(=O)(=O)N2CCCC2)cc1	?	-6%[46.1 µM]	4	22µM*	-12%	43%[38.3 µM]
Cc1ccc(-c2ccc(SCC(=O)N3CCc4ccccc43)nn2)cc1	-83*	-15%[46.1 µM]	1	5%	-10%	12%
S=c1[nH]c2cc3c(cc2[nH]1)OCCO3	nt	4%	nt	nt	nt	nt
CC1(C)OC(=O)C(=NNc2ccccc2)C(=O)O1	-8	6%	nt	16µM*	-23%	2%
COc1ccc2cc3c(N)nn(C(=O)c4ccc(F)cc4)c3nc2c1	nt	-22%	nt	nt	nt	nt
